Experimental data reported in the supplement of paper PMC10981050.
Where “and” joins values, the source holds several entries; their conditions need not be identical. Equal entries are not always repeated. Structures can show the parent of a compound that is named as a salt.

How the values were obtained:
Assay in all cases: cell viability relative to vehicle control; higher = less cytotoxic
Conditions in all cases: 10 µM
[1] = tested on: K562
Summary of the method: (§1)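 After removal of identity-inconsistent compounds, the Selleck bioactive, kinase and epigenetic probe libraries were screened on CRISPR-edited mutant clones and isogenic wild-type clones of four leukaemia lines. Plates were 384-well, each well holding 2000 cells in 50 µL medium and receiving a single 10 µM acoustically dispensed dose. CellTiter-Glo luminescence was read 48 h later, after the supernatant was taken off. Genedata Screener was used to express viability as percent of the on-plate vehicle control.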

[2] = tested on: MARIMO
Summary of the method: as §1

[3] = tested on: MOLM14
Summary of the method: as §1

[4] = tested on: OCI-AML2
Summary of the method: as §1

SMILES | cell viability ([1]; SRSF2 genotype: SRSF2 P95H/wt) | cell viability ([1]; SRSF2 genotype: SRSF2 wt/wt) [%] | cell viability ([2]; SRSF2 genotype: SRSF2 P95H/wt) [%] | cell viability ([2]; SRSF2 genotype: SRSF2 wt/wt) [%] | cell viability ([3]; SRSF2 genotype: SRSF2 P95H/wt) [%] | cell viability ([3]; SRSF2 genotype: SRSF2 wt/wt) [%] | cell viability ([4]; SRSF2 genotype: P95H/wt) [%] | cell viability ([4]; SRSF2 genotype: wt/wt) [%]
CC(CNC(=O)c1cccnc1)NC(=O)c1cccnc1 (stereo unspecified) [Nicaraven] | 100% and 95.4% | 107 | 106 | 108 | 101 | 104 | 101 | 98.4
C=CC(=O)N1CCC[C@@H](n2nc(-c3ccc(Oc4ccccc4)cc3)c(C(N)=O)c2N)C1 [Btk inhibitor 2] | 81.6% and 89.2% | 84.8 | 79.8 | 90.2 | 25.4 | 25.4 | 48.2 | 52.1
CN1CCN(C2=Nc3cc(Cl)ccc3Nc3ccccc32)CC1 [Clozapine (Clozaril)] | 85.7% and 106% | 98.8 | 104 | 94.4 | 101 | 106 | 100 | 98.1
CC1(C)CCCC2(C)OC(=O)C=C12 (stereo unspecified) [Dihydroactinidiolide] | 104% and 93.7% | 94.5 | 97.6 | 104 | 93.8 | 99.7 | 91.1 | 104
CC(C)[C@H]1CC[C@H](C(=O)N[C@H](Cc2ccccc2)C(=O)O)CC1 [Nateglinide (Starlix)] | 103% and 101% | 98.8 | 97.8 | 101 | 97.9 | 99.3 | 105 | 97.5
OCc1ccc(-c2ccc(-c3ccc(CO)s3)o2)s1 | 56.7% and 54.9% | 7.66 | 63.2 | 66 | 11.3 | 8.82 | 9.11 | 18.3
Cc1cnc(Nc2ccc(N3CCN(C)CC3)cc2)nc1Nc1cccc(S(=O)(=O)NC(C)(C)C)c1 | 0.99% and 2.2% | 2.6 | 17.1 | 16.1 | 0.12 | 0.18 | 0.19 | 2.96
Nc1ccc(O)c(C(=O)O)c1 [Mesalamine (Lialda)] | 94.9% and 87.4% | 90.1 | 89.8 | 94.7 | 87.3 | 92.1 | 97.2 | 100
CN(c1ccccc1CNc1nc(Nc2ccc3c(c2)CC(=O)N3)ncc1C(F)(F)F)S(C)(=O)=O | 17% and 28.3% | 16.4 | 8.93 | 3.27 | 0.69 | 0.39 | 1.33 | 13.7
Cc1cccc(C)c1NC(=O)C1CCCCN1C (stereo unspecified) [Mepivacaine HCl] | 105% and 102% | 111 | 106 | 95.3 | 96.5 | 102 | 108 | 99
COc1ccc(OC)c(C2C(C#N)=C(N)Oc3n[nH]c(-c4ccc5ccccc5c4)c32)c1 (stereo unspecified) | 104% and 111% | 105 | 98.9 | 99 | 98.7 | 102 | 105 | 106
CC1(C)C=C(CN2C/C(=C\c3ccc(F)cc3)C(=O)/C(=C/c3ccc(F)cc3)C2)C(C)(C)N1O | 1.83% and 3.61% | 1.04 | 0.52 | 1.15 | 0.27 | 0.28 | 0.24 | 0.32
Cc1cccc(C#Cc2ccccc2)n1 | 97.1% and 102% | 104 | 102 | 94.5 | 111 | 110 | 89.3 | 87.5
CC(C)(Sc1ccncc1-c1ccc(C#N)c2ccccc12)C(=O)O [Verinurad (RDEA3170)] | 102% and 101% | 102 | 105 | 104 | 95.8 | 102 | 109 | 105
COc1cc2c(cc1OC)[C@H]1C[C@@H](OC(=O)[C@@H](N)C(C)C)[C@H](CC(C)C)CN1CC2 [Valbenazine tosylate] | 93.2% and 97.7% | 101 | 108 | 93.9 | 103 | 106 | 97.2 | 96.9
CC(C)c1c2cc(-c3ccnc(NC4CCC(NC5CCOCC5)CC4)n3)ccc2nn1C (stereo unspecified) | 10% and 24.4% | 8.4 | 13.4 | 6.58 | 0.76 | 0.31 | 2.85 | 13.2
Nc1nc2c(ncn2COCCO)c(=O)[nH]1 [Acyclovir (Aciclovir)] | 98% and 101% | 95.1 | 99.2 | 98.3 | 103 | 99.1 | 105 | 102
C[C@@H](O)[C@H]1C(=O)N2C(C(=O)O)=C([C@H]3CCCO3)S[C@H]12 [Faropenem Sodium] | 89.8% and 77.8% | 82 | 88.3 | 94.3 | 88.3 | 90.3 | 87.1 | 97.4
Clc1ccc2c(N3CCN(CCCN4CCN(c5ccnc6cc(Cl)ccc56)CC4)CC3)ccnc2c1 [Piperaquine phosphate] | 99.4% and 95% | 98.2 | 93.8 | 103 | 85.3 | 102 | 92.7 | 88
COc1ccc(CCO[C@@H]2O[C@H](CO[C@@H]3OC[C@H](O)[C@H](O)[C@H]3O)[C@@H](OC(=O)/C=C/c3ccc(O)c(OC)c3)[C@H](O[C@@H]3O[C@@H](C)[C@@H](O)[C@@H](O)[C@H]3O)[C@H]2O)cc1O [Angoroside C] | 107% and 103% | 111 | 101 | 96.2 | 113 | 106 | 105 | 95.5
O=C(Nc1ccncc1)c1cc([N+](=O)[O-])ccc1Cl | 102% and 101% | 91.5 | 106 | 102 | 70.5 | 106 | 83.2 | 73.9

SMILES | cell viability ([1]; SRSF2 genotype: SRSF2 P95H/wt) | cell viability ([1]; SRSF2 genotype: SRSF2 wt/wt) [%] | cell viability ([2]; SRSF2 genotype: SRSF2 P95H/wt) [%] | cell viability ([2]; SRSF2 genotype: SRSF2 wt/wt) [%] | cell viability ([3]; SRSF2 genotype: SRSF2 P95H/wt) [%] | cell viability ([3]; SRSF2 genotype: SRSF2 wt/wt) [%] | cell viability ([4]; SRSF2 genotype: P95H/wt) [%] | cell viability ([4]; SRSF2 genotype: wt/wt) [%]
O=C1CC[C@@H](C(=O)N2CSC[C@H]2C(=O)O)N1 [Pidotimod] | 99.7% and 104% | 101 | 104 | 99.1 | 104 | 104 | 114 | 104
CC(=O)Oc1ccccc1C(=O)O [Aspirin (Acetylsalicylic acid)] | 102% and 101% | 94 | 96.4 | 95.9 | 95.7 | 102 | 100 | 96.7
Cn1c(=O)cc(N2CCC[C@@H](N)C2)n(Cc2ccccc2C#N)c1=O | 96.9% and 97.8% | 88.7 | 94 | 97.1 | 91.3 | 98.3 | 98 | 101
O=c1[nH]c(=O)n([C@H]2C[C@H](O)[C@@H](CO)O2)cc1Br [Bromodeoxyuridine (BrdU)] | 90.5% and 102% | 96.1 | 91.2 | 88 | 80.8 | 79.1 | 90.5 | 99.9
O=C1Nc2ccc(I)cc2C1=Cc1cc(Br)c(O)c(Br)c1 | 96.6% and 89.4% | 90.1 | 89.9 | 109 | 84.7 | 93.8 | 86.7 | 90.7
CCc1cncnc1N1CCN(Cc2nc3ccc(C(F)(F)F)cc3[nH]2)CC1 | 72.3% and 72.8% | 73.1 | 66.4 | 47.9 | 57.4 | 66.5 | 32.3 | 43.3
O=C1c2ccccc2C(=O)c2c1ccc(O)c2O [Alizarin] | 101% and 104% | 101 | 103 | 99.5 | 97 | 102 | 101 | 93
Nc1nc(F)nc2c1ncn2[C@@H]1O[C@H](CO)[C@@H](O)[C@@H]1O [Fludarabine (Fludara)] | 102% and 107% | 100 | 64.5 | 77.6 | 65.7 | 82.8 | 4.58 | 5.52
CN1CCN(CCOc2cc(OC3CCOCC3)c3c(Nc4c(Cl)ccc5c4OCO5)ncnc3c2)CC1 [Saracatinib (AZD0530)] | 7.73% and 16.1% | 9.65 | 97.1 | 107 | 50.3 | 55.9 | 73.4 | 63.4
Cc1ccc(N(CC2=NCCN2)c2cccc(O)c2)cc1 [Phentolamine Mesylate] | 93% and 101% | 92.5 | 90.3 | 95.2 | 102 | 103 | 102 | 86.7
CS(=O)(=O)n1cc2c(n1)CN([C@H]1CO[C@H](c3cc(F)ccc3F)[C@@H](N)C1)C2 [Omarigliptin (MK-3102)] | 98.3% and 102% | 96.2 | 99.2 | 99.9 | 101 | 96.4 | 101 | 103
NC(N)=N/N=C/c1c(Cl)cccc1Cl [Guanabenz (WY-8678) Acetate] | 81.4% and 86.5% | 84 | 83.3 | 83.3 | 84.1 | 86.5 | 89.6 | 88.1
O=CC(O)C(O)C(O)C(O)COC1OC(COC2OC(CO)C(O)C(O)C2O)C(O)C(O)C1O (stereo unspecified) [Manninotriose] | 112% and 107% | 110 | 97.8 | 97.1 | 103 | 104 | 108 | 104
C[C@@H]1C(=O)O[C@H](C)[C@H]1C[C@@H](O)[C@](C)(O)[C@H]1CC[C@@]2(O)C3=CC(=O)[C@@H]4C[C@@H](O)[C@@H](O)C[C@]4(C)[C@H]3CC[C@]12C [Cyasterone] | 105% and 98% | 105 | 95.2 | 98.3 | 114 | 105 | 105 | 98.2
NC(=O)c1cc(F)cc2c1C(=O)N(C1CCN(C3CCC(F)(F)CC3)CC1)C2 | 97.3% and 103% | 95.7 | 96.4 | 106 | 82.6 | 97.3 | 87.5 | 96.1
N#Cc1ccc(-c2csc(NN=C3CCCC3)n2)cc1 [Remodelin] | 76.6% and 86.8% | 87.6 | 66.9 | 62.1 | 92.3 | 99.4 | 61 | 72.3
Cc1cccc(CC(=O)N2CCc3c2ccc(-c2cn(C)c4ncnc(N)c24)c3F)n1 | 75.2% and 84.4% | 80.4 | 74.5 | 72.5 | 80.8 | 93.8 | 69.3 | 73.8
CCOC(=O)c1c(C)n(C)c2ccc(O)cc12 [Mecarbinate] | 108% and 99.1% | 99.8 | 97.3 | 104 | 116 | 112 | 92.2 | 98.1
CCS(=O)(=O)N1CC(CC#N)(n2cc(-c3ncnc4[nH]ccc34)cn2)C1 | 110% and 106% | 108 | 111 | 115 | 106 | 109 | 84.7 | 92.9
CN1C(CCl)Nc2cc(Cl)c(S(N)(=O)=O)cc2S1(=O)=O (stereo unspecified) [Methyclothiazide] | 92.4% and 91.5% | 98.4 | 96.5 | 100 | 90 | 97.4 | 96.3 | 99
C=C1[C@H](O)C[C@H]2[C@@H](/C=C(\C)C(=O)[C@@]3(O)C[C@H](C)[C@H](O)[C@@H]3[C@H]1O)C2(C)C | 98.1% and 92% | 99 | 93.7 | 100 | 99.8 | 98.1 | 93.9 | 101
